Out of some 1,200 compounds screened, about 480 (40%) were called active. How the calls were made is not given here. So high a share suggests a set chosen from earlier hits. These entries were drawn from the full list. A call without a number means that no potency is given here. Potency and affinity values are given separately.
assay: HepG2 cell cytotoxicity, dose response, cytotoxicity control, CellTiter-Glo luminescence, cherry-pick, set 2 (AID 743395); settings: HepG2 viability, CellTiter-Glo ATP luminescence, 72 h; series mostly up to 26 µM

SMILES | outcome
O=C(COC(=O)Cc1ccsc1)Nc1cccc(F)c1 | inactive
COc1cccc2cc(C(=O)NCCN3CCOCC3)c(=O)oc12 | inactive
COc1ccccc1OCCNC(=O)CCNC(=O)c1ccccc1OC | inactive
NS(=O)(=O)c1ccc(NC(=O)c2cccc3cc4ccccc4nc23)cc1 | inactive
O=C1NC(Cc2ccc(O)cc2)c2nc3ccc(Br)cc3c(=O)n2-c2cc3ccccc3cc21 (stereo not drawn) | inactive
COc1ccccc1S(=O)(=O)N1CC[C@@H]2[C@@H](CO)N(C)c3ccc(-c4ccc(F)cc4)cc3[C@@H]21 | inactive
COc1ccccc1Cc1c(-c2ccc(Cl)cc2)nc2ccc(Br)cn12 | inactive
O=C(O)CCCCCCCCc1cn(Cc2ccc(C(=O)c3ccccc3)cc2)nn1 | inactive
CC1CCN(S(=O)(=O)N2CCCC(C(=O)NCc3ccccc3Cl)C2)CC1 (stereo not drawn) | inactive
C[C@@](Cc1ccc(O)c(O)c1)(NN)C(=O)O | inactive
COc1ccc(NC(=O)c2cc(C3CC3)on2)c(OC)c1 | inactive
Cc1ccc(Nc2nc(CSc3nnc(-c4cccnc4)n3-c3ccccc3F)cs2)cc1 | inactive
Cc1cc(C(=O)CCC(=O)NC(C)c2ccc(S(N)(=O)=O)cc2)c(C)s1 (stereo not drawn) | inactive
Cc1c(Cl)cccc1NC(=O)C1CC(=O)N(C2CCCC2)C1 (stereo not drawn) | inactive
COCCNC(=O)C1CCCN(C(=O)c2cc(-c3cccs3)oc2C)CC1 (stereo not drawn) | inactive
O=C1NN(c2cccc(Br)c2)C(=O)/C1=C\c1ccc(O)cc1 | inactive
CCN1C(=O)c2cccc3c(S(=O)(=O)N(C(C)=O)c4ccc(OC(C)=O)cc4)ccc1c23 | inactive
Cc1ccc(N2C(=O)c3cccc4c([N+](=O)[O-])ccc(c34)C2=O)c2cccnc12 | inactive
O=C1c2cccc3c([N+](=O)[O-])ccc(c23)C(=O)N1Cc1cccnc1 | inactive
CCOc1ccc(NC(=O)c2ccc(NC(=O)CN3C(=O)C(=O)N(CC(C)C)C3=O)cc2)cc1 | inactive
CC1C2CCC(C2)C1OC(=O)c1ccccc1C(=O)O (stereo not drawn) | inactive
CCCCn1nc(NC(=O)CC)c2cc3cc(OC)ccc3nc21 | inactive
O=C1CCC(CCc2nc3ccccc3[nH]2)(c2ccccc2)C(=O)N1 (stereo not drawn) | inactive
N#C/C(=C\c1ccccn1)c1nc2ccccc2s1 | inactive

SMILES | outcome
O=C(C[C@@H]1C[C@H]2c3cc(NC(=O)CC4CC4)ccc3O[C@H]2[C@H](CO)O1)NCc1cccc(F)c1 | inactive
COC(=O)C1(C)CCCC2(C)C3CCC(C(C)C)C(CO)C3C(CO)CC12 (stereo not drawn) | inactive
CCSc1nnc(N2C(=O)C(O)=C(C(=O)c3ccco3)C2c2cccc(OC)c2)s1 (stereo not drawn) | inactive
Cc1cccc(C)c1OCC(=O)OCC(=O)Nc1ccc(Cl)cn1 | inactive
O=C(Nc1ccc(Cl)cn1)c1cccc2ccccc12 | inactive
CC(=Nc1ccccc1O)c1sc2ccccc2c1O | inactive
COc1ccc(N=C2C(=O)N3CCCc4cccc2c43)cc1 | inactive
CCN(C(=O)CSc1nc2ccccc2c(=O)n1-c1ccccc1F)C1CCS(=O)(=O)C1 (stereo not drawn) | inactive
O=C(CN1C(=O)NC2(CCCCCCC2)C1=O)Nc1ccc(Br)cc1 | inactive
Nc1ccccc1C(=O)N1O[C@@H]2C=C[C@H]1C2 | inactive
CCOC(=O)c1sc(NC(=O)c2c(CC)noc2C)nc1C | inactive
CCOC(=O)c1sc2nc(Cc3ccc(Cl)cc3)[nH]c(=S)c2c1C | inactive
Cc1noc(C)c1C(=O)NCC1COc2ccccc2O1 (stereo not drawn) | inactive
CC1CCN(C(=O)c2ccc(S(=O)(=O)N3CCCC3)cc2)CC1 | inactive
N#CC1c2ccccc2-c2ccccc2N1C(=O)c1ccccc1 (stereo not drawn) | inactive
Cc1ccc(NC(=O)CSC2=NN3CCCC(=O)N=C3S2)c(C)c1 | inactive
Fc1ccccc1/C=N/NC(=S)Nc1ccc(Cl)cc1Cl | inactive
COc1ccc(Cl)cc1NC(=O)CN(C)CC(=O)Nc1cc(OC)c(OC)c(OC)c1 | inactive
CC(=O)Nc1ccc(NC(=O)COc2cccc3c2OC(C)(C)C3)cc1 | inactive
COc1cccc(NC(=O)CN2C(=O)NC3(CCCCCC3)C2=O)c1 | inactive
CCOC1=C/C(=C/c2c(N)n3nc(S(=O)(=O)CC)sc3nc2=O)C=CC1=O | inactive
Cc1cccc(NC(=O)c2ccccc2NC(=O)C2CCCCC2)c1C | inactive
Fc1ccc(/C=N/NC(=S)Nc2ccc(Cl)cc2Cl)cc1 | inactive
COc1ccc(C=NNC(=O)CCCC(=O)NN=Cc2ccc(OC)c(O)c2)cc1O | inactive

SMILES | outcome
COc1ccc(/C=N/NC(=O)c2c(C)nc3ccc(Br)cn23)cc1OC | inactive
COc1cc(/C=C/C(=O)c2ccc3c(c2)OCO3)cc(Cl)c1O | inactive
Cc1cc(NC(=O)CN2C(=O)NC3(CCCCCC3)C2=O)ccc1Br | inactive
Cc1cnc(NC(=O)CCc2ccccc2)s1 | inactive
CCC1=Nc2cc(C(=O)NCc3cccnc3)ccc2Sc2ccc(C)cc21 | inactive
CCn1c(SC(C)C(=O)NCC2CCCO2)nc2ccccc21 (stereo not drawn) | inactive
COc1cc(C(=O)NCC2CCCO2)ccc1OCc1ccc(Cl)cc1 (stereo not drawn) | inactive
COc1ccccc1OCC(O)CN1C(=O)NC(C)(C)C1=O (stereo not drawn) | inactive
C/C=C/c1ccc([C@H]2[C@@H](CNC(=O)CC)N(C(=O)COC)[C@H]2CO)cc1 | inactive
CCN(C(=O)COC(=O)/C=C/c1c(C)nn(-c2ccccc2)c1C)c1c(N)n(Cc2ccccc2)c(=O)[nH]c1=O | inactive
CN(Cc1ccco1)c1ncnc2ccc(-c3ccc4c(ccn4C)c3)cc12 | inactive
COc1ccccc1C(=O)Nc1ccc2c(c1)nc(CCNC(=O)c1ccco1)n2C | inactive
CC1(C)Cc2c(c(-c3ccco3)nc3sc4c(NCCN5CCOCC5)ncnc4c23)CO1 | inactive
O=C(c1cccc(S(=O)(=O)N2CCOCC2)c1)N1CCCC(C(F)(F)F)C1 (stereo not drawn) | inactive
CN(CCOc1ccc(Cl)cc1)C(=O)c1cccc(S(=O)(=O)N2CCN(c3ccccc3)CC2)c1 | inactive
CCN(CC)S(=O)(=O)c1ccc(NC(=O)C2CC(=O)N(c3ccc4c(c3)OCCO4)C2)cc1 (stereo not drawn) | inactive
Cc1cc(C(=O)N/N=C/c2ccc3c(c2)OCO3)c2ccccc2n1 | inactive
Cn1cc(C(=O)OCC2CCN(CCNS(C)(=O)=O)CC2)c2ccccc21 | inactive
COc1cc(C(=O)Nc2ccc(C)cc2)c2ccccc2n1 | inactive
CCOc1ccc(NC(=O)c2ccccc2NC(=O)CNC2CCCC(C)C2C)cc1 (stereo not drawn) | inactive
COc1ccc(OCC(=O)N/N=C/C=C/c2ccccc2)cc1 | inactive
COc1ccc2[nH]c(C(=O)N/N=C/c3ccc(OC)c(O)c3)cc2c1 | inactive
CC(C)C[C@@H](COCc1ccc(C(F)(F)F)cc1)N1CCN(C(=O)c2ccc(C(F)(F)F)cc2)CCC1=O | inactive
CN(CC(=O)NCCc1ccc(S(N)(=O)=O)cc1)CC(=O)Nc1ccc(Cl)c(C(F)(F)F)c1 | inactive

SMILES | outcome
Nc1c2c(nc3ccccc13)CCCC2 | inactive
CCOC(=O)C1CCCN(c2nc3ccccc3nc2NS(=O)(=O)c2ccc(C)cc2)C1 (stereo not drawn) | inactive
CCOC1=C2CN(S(=O)(=O)c3ccc(C)cc3)CC[C@@H]2N(S(=O)(=O)c2ccc(C)cc2)[C@H](c2ccccc2)C1 | inactive
C[C@H]1C[C@H]2[C@@H]3CCC4=CC(=O)C=C[C@]4(C)[C@@]3(F)[C@@H](O)C[C@]2(C)[C@@]1(O)C(=O)CO | inactive
Cc1ccc(-c2ccc3c(c2)O[C@H](CN(C)C(=O)Nc2ccc(C(F)(F)F)cc2)[C@@H](C)CN([C@@H](C)CO)S3(=O)=O)cc1 | inactive
Cc1ccc(-c2ccc3c(c2)O[C@H](CN(C)C(=O)Nc2ccc(F)cc2)[C@@H](C)CN([C@@H](C)CO)S3(=O)=O)cc1 | inactive
C[C@H]1CN([C@@H](C)CO)S(=O)(=O)c2ccc(C3=CCCCC3)cc2O[C@@H]1CN(C)C(=O)Cc1ccncc1 | inactive
COc1cccc(S(=O)(=O)N(C)C[C@@H]2Oc3cc(C4=CCCC4)ccc3S(=O)(=O)N([C@@H](C)CO)C[C@H]2C)c1 | inactive
Cc1ccc(-c2ccc3c(c2)O[C@@H](CN(C)C(=O)Nc2ccc(F)cc2)[C@@H](C)CN([C@@H](C)CO)S3(=O)=O)cc1 | inactive
C[C@@H]1CN([C@H](C)CO)S(=O)(=O)c2ccc(-c3ccc(C#N)cc3)cc2O[C@H]1CN(C)Cc1ccccn1 | inactive
Cc1ccc(-c2ccc3c(c2)O[C@@H](CN(C)C(=O)Nc2ccc(F)cc2)[C@@H](C)CN([C@H](C)CO)S3(=O)=O)cc1 | inactive
C[C@@H]1CN([C@H](C)CO)S(=O)(=O)c2ccc(-c3ccc(C#N)cc3)cc2O[C@H]1CN(C)Cc1cccc(F)c1 | inactive
CC(=O)c1c(C)[nH]c(C(=O)OCc2nnc(-c3ccc([N+](=O)[O-])cc3)o2)c1C | inactive
Cc1ccc(-c2ccc3c(c2)O[C@H](CN(C)C(=O)Nc2ccc(C(F)(F)F)cc2)[C@H](C)CN([C@@H](C)CO)S3(=O)=O)cc1 | inactive
C[C@@H]1CN([C@@H](C)CO)S(=O)(=O)c2ccc(-c3ccc(C#N)cc3)cc2O[C@H]1CN(C)Cc1cccc(F)c1 | inactive
C[C@@H]1CN([C@H](C)CO)S(=O)(=O)c2ccc(C#CC3CC3)cc2O[C@H]1CN(C)Cc1ccccn1 | inactive
C[C@@H]1CN([C@@H](C)CO)S(=O)(=O)c2ccc(C#Cc3ccc(F)cc3)cc2O[C@H]1CN(C)C(=O)c1ccccn1 | inactive
CO[C@@H](CN(C)S(=O)(=O)c1ccc(C)cc1)[C@H](C)CN([C@@H](C)CO)S(=O)(=O)c1cccc(Cl)c1 | inactive
O=C(Cc1ccccn1)NCC[C@@H]1CC[C@H](NC(=O)Nc2ccc(C(F)(F)F)cc2)[C@@H](CO)O1 | inactive
O=C(O)c1ccccc1-c1nc(-c2ccccc2)c(-c2ccccc2)[nH]1 | inactive
O=C(NCc1ccccc1)C(c1ccc(-c2ccccc2)cc1)n1c(=O)c(-c2cc3ccccc3[nH]2)nc2ccccc21 (stereo not drawn) | inactive

— PubChem BioAssay AID743395 (Broad Institute, 2014)
